The subject of the assay is PXR:RXRa (NR concentration 270 nM, RXRa partner concentration 90 nM). The experiment in a line: PBM binding z-score (relative to random genomic background probes); higher = stronger binding; sequences stand for … in GC…GCGATTGACAGCGTAGAATGAAGG
In a few lines:
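For binding z-scores, the reference was random background probes on custom Agilent 4×180K protein-binding microarrays. These arrays were incubated 1 h with ligand-free nuclear receptor dimers in PBS pH 7.4, 2% milk, 0.02% Triton X-100, 1 mM DTT, 0.2 mg/mL BSA and 0.4 mg/ml salmon testes DNA. Fluorescence was scanned after antibody detection of each partner (one per run) and regression-normalized.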
On to TCTGCTAGGTCAGTTCGTCAGCTAACGAGCTGCC, for which the PBM binding z-score amounted to 0.229. In the case of CCTACTGGGGCAAAAAGGTCATTGATGCCGATAA it was 5.17. In the case of TTACCAAGGTGAAAGGTAGTTGATGCACGCCTTG it was 0.603. In the case of TCAGACAGGTGAAGGTAACTTAGGTACGCAGTCG it was 0.989; in that of GCTGCTAGGTCAGGTGGGTCAGCTAACGGGTACG, 1.28. As to TAGCCTAGCTCATTGGGCCAGTATAGTACGCATC, the PBM binding z-score is -0.795.

AACACAGGGTCATCGTAGGCCAGAGTACGCACAG gave a PBM binding z-score of 4.91.

GTACCAAGGTGGATAGGTCGTTGATGAGTAGGCG: the PBM binding z-score was -0.207. In the case of ACTATTAGTTGAGACGAGGGTAACCGATAGGTTG it was 0.245. In the case of CGTCAAAGTTCTACTAAGGTAACGTAAAGCACGC it was 0.134. The same measure for CGTCCAAGGTCAGAGGTCAGTGAAGAGATGACGG: 5.72; for GCTATTAATTGAAAGGGCAACCGAATGATTCTCG: 0.52; for GCATATAGGTAATACAAGGTGAACGTCCGATTGT: 0.252.

As to CGTGCAAGGTCATAGGAGGTCAGTGAAGACAGAT, the PBM binding z-score was 7.21. In the case of CAAACTAGGTCACCGGAAGGTCAAAGTCCGCATG it was 5.88; in that of TAGGCTAGGTCATGGGCCAGTATACCACGCGAAC, 1.42. In the case of CGTCCAAGGTCAGAGAGGTCAGGGAATGCCGAGT it was 5.87. Regarding AGAATGACGTTATTAAGATCAGGGAATTGCGGTC, the PBM binding z-score was -0.327.

The record behind these values is the supplement of paper PMC6555819.
